Assay [1] addresses Mitogen-activated protein kinase 3 (Homo sapiens) (UniProt P27361). The note with it: at 1 µM.
Assay [2] deals with SRSF protein kinase 3 (Homo sapiens) (UniProt Q9UPE1). The note with it: at 0.1 µM.
The target is the same in assay [3]. The note with it: at 1 µM.
In assay [4] the target is Mitogen-activated protein kinase 14 (Homo sapiens) (UniProt Q16539). The note with it: at 0.1 µM.
For assay [5] the target is unchanged. The note with it: at 1 µM.
For assay [6], the target named is Mitogen-activated protein kinase 11 (Homo sapiens) (UniProt Q15759). The note with it: at 0.1 µM.
Sequence of Mitogen-activated protein kinase 11 (Homo sapiens) (Q15759 whole entry): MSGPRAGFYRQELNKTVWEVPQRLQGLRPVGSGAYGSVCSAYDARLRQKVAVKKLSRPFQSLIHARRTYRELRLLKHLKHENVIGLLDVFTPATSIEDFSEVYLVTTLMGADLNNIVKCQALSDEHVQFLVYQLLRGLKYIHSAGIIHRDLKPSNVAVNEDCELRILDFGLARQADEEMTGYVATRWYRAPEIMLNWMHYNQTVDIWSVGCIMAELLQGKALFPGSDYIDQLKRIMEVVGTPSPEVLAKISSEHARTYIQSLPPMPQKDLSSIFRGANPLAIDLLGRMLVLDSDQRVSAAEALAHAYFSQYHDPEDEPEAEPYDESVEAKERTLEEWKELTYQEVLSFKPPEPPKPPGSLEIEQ
The target is the same in assay [7]. The note with it: at 1 µM.
The target of assay [8] is T1, Mitogen-activated protein kinase 13 (Homo sapiens) (UniProt O15264).
T1 sequence (whole entry): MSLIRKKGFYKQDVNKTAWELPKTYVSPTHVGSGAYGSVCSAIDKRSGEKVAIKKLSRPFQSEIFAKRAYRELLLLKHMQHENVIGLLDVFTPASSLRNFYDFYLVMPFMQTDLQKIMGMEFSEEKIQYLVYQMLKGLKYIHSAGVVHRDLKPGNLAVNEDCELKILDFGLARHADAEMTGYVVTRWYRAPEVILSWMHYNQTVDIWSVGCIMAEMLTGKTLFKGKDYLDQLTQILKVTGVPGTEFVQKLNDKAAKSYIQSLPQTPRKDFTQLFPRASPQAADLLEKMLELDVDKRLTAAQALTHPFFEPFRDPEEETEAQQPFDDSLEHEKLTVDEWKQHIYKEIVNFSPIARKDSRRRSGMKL
The note with it: at 0.1 µM.

Assay [9] concerns the target T1, Mitogen-activated protein kinase 13 (Homo sapiens). The note with it: at 1 µM.
In assay [10] the target is T2, Mitogen-activated protein kinase 12 (Homo sapiens) (UniProt P53778).
T2 sequence (whole entry): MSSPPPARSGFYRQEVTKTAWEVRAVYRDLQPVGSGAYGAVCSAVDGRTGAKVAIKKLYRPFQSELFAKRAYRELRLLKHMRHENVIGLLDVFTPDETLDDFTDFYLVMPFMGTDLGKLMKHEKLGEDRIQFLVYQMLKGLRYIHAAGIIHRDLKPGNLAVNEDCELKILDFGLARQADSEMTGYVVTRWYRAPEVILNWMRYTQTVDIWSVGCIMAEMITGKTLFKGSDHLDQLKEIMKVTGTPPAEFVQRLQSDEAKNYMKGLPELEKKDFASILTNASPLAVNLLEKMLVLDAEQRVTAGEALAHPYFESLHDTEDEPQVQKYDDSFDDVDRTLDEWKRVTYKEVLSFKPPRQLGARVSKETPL
The note with it: at 0.1 µM.

The target of assay [11] is T2, Mitogen-activated protein kinase 12 (Homo sapiens). The note with it: at 1 µM.
Assay [12] deals with SRSF protein kinase 1 (Homo sapiens) (UniProt Q96SB4). The note with it: at 0.1 µM.
Sequence of SRSF protein kinase 1 (Homo sapiens) (Q96SB4 whole entry): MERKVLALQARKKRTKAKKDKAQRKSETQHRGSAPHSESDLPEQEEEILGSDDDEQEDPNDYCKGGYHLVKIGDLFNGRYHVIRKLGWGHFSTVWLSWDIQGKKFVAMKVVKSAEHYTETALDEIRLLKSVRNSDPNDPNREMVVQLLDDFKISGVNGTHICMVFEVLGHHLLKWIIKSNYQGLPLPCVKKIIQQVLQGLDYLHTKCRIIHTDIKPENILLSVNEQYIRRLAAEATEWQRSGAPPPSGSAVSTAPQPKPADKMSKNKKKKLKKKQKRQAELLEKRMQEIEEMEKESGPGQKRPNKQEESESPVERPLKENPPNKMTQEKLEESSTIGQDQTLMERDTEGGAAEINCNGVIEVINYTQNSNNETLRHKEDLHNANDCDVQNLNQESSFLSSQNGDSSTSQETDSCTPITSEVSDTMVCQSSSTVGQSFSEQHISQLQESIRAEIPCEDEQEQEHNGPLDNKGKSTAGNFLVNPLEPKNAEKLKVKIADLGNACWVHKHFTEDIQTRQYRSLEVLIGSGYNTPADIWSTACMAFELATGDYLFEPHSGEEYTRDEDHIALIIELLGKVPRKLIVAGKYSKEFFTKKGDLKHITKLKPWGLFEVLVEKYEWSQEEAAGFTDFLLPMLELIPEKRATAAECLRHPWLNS
The target is the same in assay [13]. The note with it: at 1 µM.
For assay [14], the target named is Phosphatidylinositol 4,5-bisphosphate 3-kinase catalytic subunit alpha isoform (Homo sapiens) (UniProt P42336). The note with it: at 0.1 µM.
Sequence of Phosphatidylinositol 4,5-bisphosphate 3-kinase catalytic subunit alpha isoform (Homo sapiens) (P42336 whole entry, canonical isoform): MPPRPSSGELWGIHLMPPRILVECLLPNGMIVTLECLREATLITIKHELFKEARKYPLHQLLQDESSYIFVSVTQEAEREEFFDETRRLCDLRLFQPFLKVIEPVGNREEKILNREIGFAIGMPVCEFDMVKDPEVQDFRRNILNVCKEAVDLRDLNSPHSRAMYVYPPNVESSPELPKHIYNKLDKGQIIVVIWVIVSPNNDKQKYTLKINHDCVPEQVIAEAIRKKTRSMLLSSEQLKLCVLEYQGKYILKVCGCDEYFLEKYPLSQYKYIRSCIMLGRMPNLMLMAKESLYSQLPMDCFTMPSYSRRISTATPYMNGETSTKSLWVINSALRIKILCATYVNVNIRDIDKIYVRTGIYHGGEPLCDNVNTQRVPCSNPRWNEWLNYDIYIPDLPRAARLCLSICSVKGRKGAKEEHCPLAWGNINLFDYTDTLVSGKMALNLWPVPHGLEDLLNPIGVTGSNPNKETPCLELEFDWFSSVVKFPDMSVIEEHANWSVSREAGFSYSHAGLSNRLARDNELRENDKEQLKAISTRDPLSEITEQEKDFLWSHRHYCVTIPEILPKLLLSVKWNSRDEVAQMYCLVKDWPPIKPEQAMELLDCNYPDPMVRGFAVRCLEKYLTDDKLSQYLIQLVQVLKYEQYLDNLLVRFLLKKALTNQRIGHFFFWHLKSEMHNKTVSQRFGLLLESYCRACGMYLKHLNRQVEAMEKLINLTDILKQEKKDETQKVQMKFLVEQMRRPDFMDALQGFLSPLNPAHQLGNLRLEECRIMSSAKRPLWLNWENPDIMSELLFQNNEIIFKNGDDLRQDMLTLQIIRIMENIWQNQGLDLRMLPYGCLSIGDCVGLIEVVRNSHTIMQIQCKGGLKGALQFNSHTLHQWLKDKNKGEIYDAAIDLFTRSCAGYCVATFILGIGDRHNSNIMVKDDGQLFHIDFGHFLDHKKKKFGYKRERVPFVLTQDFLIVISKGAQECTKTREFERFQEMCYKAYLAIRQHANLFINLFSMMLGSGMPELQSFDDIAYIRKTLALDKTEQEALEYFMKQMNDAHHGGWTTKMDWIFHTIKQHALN
The target is the same in assay [15]. The note with it: at 1 µM.
Assay [16] deals with T3, Phosphatidylinositol 4,5-bisphosphate 3-kinase catalytic subunit delta isoform (Homo sapiens) (UniProt O00329).
T3 sequence (whole entry): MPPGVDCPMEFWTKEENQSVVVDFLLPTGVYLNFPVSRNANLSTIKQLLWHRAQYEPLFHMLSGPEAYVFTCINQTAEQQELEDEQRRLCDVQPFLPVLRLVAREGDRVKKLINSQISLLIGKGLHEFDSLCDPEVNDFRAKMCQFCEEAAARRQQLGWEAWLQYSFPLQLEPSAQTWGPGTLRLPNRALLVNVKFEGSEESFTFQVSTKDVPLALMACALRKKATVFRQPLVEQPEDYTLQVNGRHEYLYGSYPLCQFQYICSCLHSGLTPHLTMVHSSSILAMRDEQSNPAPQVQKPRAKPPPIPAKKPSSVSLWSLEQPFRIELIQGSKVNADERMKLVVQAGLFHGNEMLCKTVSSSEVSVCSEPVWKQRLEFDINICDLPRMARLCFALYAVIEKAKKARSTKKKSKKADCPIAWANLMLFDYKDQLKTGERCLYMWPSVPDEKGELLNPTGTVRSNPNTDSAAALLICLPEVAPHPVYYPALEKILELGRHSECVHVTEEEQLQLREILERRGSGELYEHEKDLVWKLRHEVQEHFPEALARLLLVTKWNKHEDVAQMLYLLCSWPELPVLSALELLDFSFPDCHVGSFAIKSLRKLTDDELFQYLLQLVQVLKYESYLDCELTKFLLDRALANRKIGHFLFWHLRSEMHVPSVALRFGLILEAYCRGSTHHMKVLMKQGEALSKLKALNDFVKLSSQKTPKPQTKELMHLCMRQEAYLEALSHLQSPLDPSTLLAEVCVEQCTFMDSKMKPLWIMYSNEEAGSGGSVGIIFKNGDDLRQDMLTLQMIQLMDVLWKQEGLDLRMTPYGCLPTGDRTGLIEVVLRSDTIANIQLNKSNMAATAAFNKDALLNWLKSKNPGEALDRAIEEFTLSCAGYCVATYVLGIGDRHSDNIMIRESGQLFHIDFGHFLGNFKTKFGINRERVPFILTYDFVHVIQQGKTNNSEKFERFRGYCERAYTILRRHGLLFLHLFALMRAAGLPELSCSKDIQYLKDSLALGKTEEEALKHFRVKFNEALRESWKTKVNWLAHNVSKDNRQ
The note with it: at 0.1 µM.

Assay [17] concerns the target T3, Phosphatidylinositol 4,5-bisphosphate 3-kinase catalytic subunit delta isoform (Homo sapiens). The note with it: at 1 µM.
In assay [18] the target is Phosphatidylinositol 4-kinase beta (Homo sapiens) (UniProt Q9UBF8). The note with it: at 0.1 µM.
Sequence of Phosphatidylinositol 4-kinase beta (Homo sapiens) (Q9UBF8 2-816 limits assumed): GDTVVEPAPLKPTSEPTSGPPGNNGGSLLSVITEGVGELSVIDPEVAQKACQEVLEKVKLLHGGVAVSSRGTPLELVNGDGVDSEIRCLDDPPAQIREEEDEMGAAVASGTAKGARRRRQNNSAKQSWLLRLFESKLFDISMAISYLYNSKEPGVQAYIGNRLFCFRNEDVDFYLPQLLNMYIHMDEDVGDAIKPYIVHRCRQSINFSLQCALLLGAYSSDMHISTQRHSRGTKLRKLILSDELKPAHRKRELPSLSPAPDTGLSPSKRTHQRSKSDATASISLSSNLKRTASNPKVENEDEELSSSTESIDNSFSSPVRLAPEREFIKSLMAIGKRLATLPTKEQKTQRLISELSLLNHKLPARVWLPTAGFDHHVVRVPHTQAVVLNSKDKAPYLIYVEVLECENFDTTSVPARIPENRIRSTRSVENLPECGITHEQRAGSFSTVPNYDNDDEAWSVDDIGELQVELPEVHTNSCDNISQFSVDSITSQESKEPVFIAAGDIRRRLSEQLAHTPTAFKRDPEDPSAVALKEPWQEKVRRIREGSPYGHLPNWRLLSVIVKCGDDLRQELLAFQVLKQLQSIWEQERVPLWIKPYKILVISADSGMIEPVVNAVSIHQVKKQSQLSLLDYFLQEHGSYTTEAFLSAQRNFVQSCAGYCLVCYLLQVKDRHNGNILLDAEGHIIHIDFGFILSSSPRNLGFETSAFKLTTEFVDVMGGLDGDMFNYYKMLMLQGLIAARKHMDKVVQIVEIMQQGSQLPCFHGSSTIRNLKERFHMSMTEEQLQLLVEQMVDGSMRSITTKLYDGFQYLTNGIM
The target is the same in assay [19]. The note with it: at 1 µM.
Assay [20] has as its target Sphingosine kinase 1 (Homo sapiens) (UniProt Q9NYA1). The note with it: at 0.1 µM.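 Also: mean percent inhibition of SPHK1 activity, measured within the GSK PKIS screening panel.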

Usually inhibition stands for the drop in the measured response relative to a control, in per cent.

Sequence of SRSF protein kinase 3 (Homo sapiens) (Q9UPE1 whole entry): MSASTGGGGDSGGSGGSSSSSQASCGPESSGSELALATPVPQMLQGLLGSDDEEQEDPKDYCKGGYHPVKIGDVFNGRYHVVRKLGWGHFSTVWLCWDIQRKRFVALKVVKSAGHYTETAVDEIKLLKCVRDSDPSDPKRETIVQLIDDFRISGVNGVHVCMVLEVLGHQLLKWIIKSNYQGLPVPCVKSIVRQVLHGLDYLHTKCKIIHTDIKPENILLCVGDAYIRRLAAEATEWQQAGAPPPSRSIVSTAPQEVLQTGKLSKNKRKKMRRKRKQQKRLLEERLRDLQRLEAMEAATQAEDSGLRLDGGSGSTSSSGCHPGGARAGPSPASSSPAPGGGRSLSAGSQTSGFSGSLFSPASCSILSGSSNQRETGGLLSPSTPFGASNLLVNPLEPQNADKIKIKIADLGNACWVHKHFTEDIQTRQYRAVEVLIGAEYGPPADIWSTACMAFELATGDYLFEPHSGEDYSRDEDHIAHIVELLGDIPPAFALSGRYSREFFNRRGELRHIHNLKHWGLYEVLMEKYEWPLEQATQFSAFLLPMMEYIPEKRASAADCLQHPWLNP
Sequence of Sphingosine kinase 1 (Homo sapiens) (Q9NYA1 whole entry): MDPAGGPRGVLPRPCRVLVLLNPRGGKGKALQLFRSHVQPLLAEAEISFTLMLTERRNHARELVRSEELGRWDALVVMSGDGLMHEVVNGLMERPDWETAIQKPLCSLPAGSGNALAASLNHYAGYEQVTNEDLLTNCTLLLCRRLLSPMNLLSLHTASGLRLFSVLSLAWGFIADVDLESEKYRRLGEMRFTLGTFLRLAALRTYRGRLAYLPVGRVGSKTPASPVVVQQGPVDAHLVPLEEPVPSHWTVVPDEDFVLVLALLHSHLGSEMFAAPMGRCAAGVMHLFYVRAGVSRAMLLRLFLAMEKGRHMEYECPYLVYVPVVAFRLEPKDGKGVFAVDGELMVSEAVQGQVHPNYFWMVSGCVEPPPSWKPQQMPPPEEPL
Sequence of Mitogen-activated protein kinase 14 (Homo sapiens) (Q16539 whole entry): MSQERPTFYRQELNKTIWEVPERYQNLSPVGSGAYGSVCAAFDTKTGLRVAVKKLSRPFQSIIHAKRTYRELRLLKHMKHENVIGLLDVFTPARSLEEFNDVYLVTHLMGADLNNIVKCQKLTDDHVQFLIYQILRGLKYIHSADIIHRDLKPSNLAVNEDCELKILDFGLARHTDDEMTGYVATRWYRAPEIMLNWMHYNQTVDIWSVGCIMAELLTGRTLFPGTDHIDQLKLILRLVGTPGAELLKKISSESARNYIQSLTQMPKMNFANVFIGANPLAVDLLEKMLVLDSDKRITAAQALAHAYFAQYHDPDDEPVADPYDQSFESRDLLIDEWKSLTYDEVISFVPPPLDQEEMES
Sequence of Mitogen-activated protein kinase 3 (Homo sapiens) (P27361 whole entry): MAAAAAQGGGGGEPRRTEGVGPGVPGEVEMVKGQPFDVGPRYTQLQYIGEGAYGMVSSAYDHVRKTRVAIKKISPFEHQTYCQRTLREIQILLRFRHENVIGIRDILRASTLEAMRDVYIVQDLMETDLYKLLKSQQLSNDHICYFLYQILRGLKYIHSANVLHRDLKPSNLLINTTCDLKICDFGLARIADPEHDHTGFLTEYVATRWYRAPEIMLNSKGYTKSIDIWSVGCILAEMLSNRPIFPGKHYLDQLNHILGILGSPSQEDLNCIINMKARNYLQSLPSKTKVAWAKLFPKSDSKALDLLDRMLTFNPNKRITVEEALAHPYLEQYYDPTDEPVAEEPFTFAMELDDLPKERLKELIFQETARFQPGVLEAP

Take `COc1ccc(-c2nn3ncccc3c2-c2ccnc(Nc3ccc4c(c3)OCCO4)n2)cc1`: the inhibition is 1.27% in [1]; -1.29% in [2]; -0.23% in assay [3]; 68.9% in assay [4]; 87% in assay [5]; 48.6% in assay [6]. Also, the inhibition was 75.4% in [7]; 0.57% in assay [8]; -1.08% in [9]; 0.47% in [10]; 1.16% in assay [11]; -0.82% in assay [12]. Further, the inhibition was -2.72% in assay [13]; 2.37% in [14]; 3.63% in [15]; 2.13% in [16]; 5.91% in assay [17]; -2.82% in assay [18]. Also, the inhibition in [19] was -1.12%; in [20] it was -0.35%.
In the case of `CN(C)CCOc1ccc(-c2nc(-c3ccncc3)c(-c3ccc4c(c3)CC/C4=N\O)[nH]2)cc1`, the inhibition in [1] was found to be 3.36%; in assay [2], 1.13%; in [3], 1.14%; in assay [4], 3.87%; in assay [5], 15.9%; in [6] it was 2.37%. Besides, the inhibition in assay [7] is 6.69%; in assay [8], 0.98%; in assay [9], 4.84%; in assay [10], 1.54%; in assay [11], 1.28%; in [12], -0.47%. Further, the inhibition is -0.41% in [13]; 3.08% in assay [14]; 3.29% in [15]; 1.62% in assay [16]; 4.12% in assay [17]; -1.17% in assay [18]. For the same compound, the inhibition in assay [19] was -2.78%; in [20] it was 11.7%.
For the compound `CC(=O)Nc1cccc(C#Cc2cncnc2Nc2ccc(OCc3cccc(F)c3)c(Cl)c2)c1`, the inhibition in assay [1] is 3.68%; in [2] it was 1.32%; in [3], -0.25%; in [4], 3.3%; in assay [5], 5.63%; in [6] it was 0.27%. In addition, the inhibition in [7] was 1.34%; in assay [8] it was 2.42%; in [9], 2.73%; in assay [10], 0.58%; in assay [11] it was 1.97%; in assay [12], -1.41%. The inhibition in assay [13] was -3.44%; in assay [14] it was 1.85%; in assay [15] it was 1.66%; in [16], 2.58%; in assay [17], 0.8%; in assay [18] it was -0.32%. Besides, the figures for the inhibition in assay [19] and in assay [20] were -1.07% and -0.47%, respectively.
As for `NS(=O)(=O)c1ccc(N/N=C2\C(=O)Nc3ccc4ncccc4c32)cc1`, the inhibition in assay [1] is 30.9%; in [2], -0.65%; in [3], -0.87%; in assay [4], 0.75%; in [5], 12.3%; in [6], 7.81%. Besides, the inhibition is 26.7% in [7]; 0.25% in assay [8]; 10% in [9]; 3.34% in assay [10]; 18.9% in assay [11]; -3.05% in assay [12]. Moreover, the inhibition in assay [13] is -3.18%; in [14] it was 1.35%; in assay [15], 7.38%; in assay [16] it was 1.9%; in assay [17], 8.23%; in assay [18], 1.16%. For the same compound, the inhibition was 0.49% in assay [19] and -2.17% in [20].
Take `COc1cc(Nc2nccc(Nc3ccc4c(C)n[nH]c4c3)n2)cc(OC)c1OC`: the inhibition turned out to be 2.18% in assay [1]; 1.08% in assay [2]; 0.79% in assay [3]; 4.78% in [4]; 10% in assay [5]; 2.04% in assay [6]. Also, the inhibition in [7] was 6.13%; in assay [8] it was 3.72%; in assay [9], 4.71%; in assay [10], -0.26%; in assay [11] it was 1.69%; in [12] it was -2.15%. Besides, the inhibition was -3.51% in assay [13]; 1.57% in [14]; 3.03% in assay [15]; 2.45% in assay [16]; 21.3% in [17]; 3.96% in assay [18]. Also, the inhibition in assay [19] was 4.89%; in assay [20] it was -0.37%.
For `O=C(Nc1n[nH]c2cc(-c3ccc(F)cc3)ccc12)C1CC1`, the inhibition in assay [1] was 0.11%; in [2], -0.27%; in [3], 0.1%; in [4] it was 3.02%; in [5], 7.71%; in assay [6] it was 3.42%. Further, the inhibition in assay [7] was 7.25%; in assay [8] it was 2.38%; in assay [9], 4.36%; in assay [10] it was 2.05%; in assay [11], 2.53%; in assay [12], -1.78%. For the same compound, the inhibition in assay [13] was -2.19%; in assay [14] it was 5.93%; in assay [15] it was 9.6%; in assay [16] it was 7.39%; in assay [17], 10.8%; in assay [18], 3.38%. The inhibition is -2.55% in [19] and 2.17% in [20].

Source of the values: ChEMBL document CHEMBL1961873, “Compounds: GSK PKIS; Assays: Nanosyn kinase panel” (2012).
